Laboratory results from publication PMC11006913.

How the values were obtained:
Assay in all cases: PBM; 200 nM protein, PBS
Settings in all cases: dsDNA, one strand shown
HOXB9 [1] = molecular target: HOXB9 (Homo sapiens, UniProt P17482 171-250, T197M)
HOXC9 [2] = molecular target: HOXC9 (Homo sapiens, UniProt P31274 178-260, K195R)
VENTX = molecular target: T1, VENTX (Homo sapiens, UniProt O95231 78-163)
T1 sequence: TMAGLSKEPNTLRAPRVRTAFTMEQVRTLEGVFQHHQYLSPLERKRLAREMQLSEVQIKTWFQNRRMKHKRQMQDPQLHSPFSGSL

HOXA7 [3] = molecular target: HOXA7 (Homo sapiens, UniProt P31268 116-202)
HOXC10 [4] = molecular target: HOXC10 (Homo sapiens, UniProt Q9NYD6 254-340)
HOXB6 [5] = molecular target: HOXB6 (Homo sapiens, UniProt P17509 132-218, K202E)
HOXB9 [6] = molecular target: HOXB9 (Homo sapiens, UniProt P17482 171-250)
HOXC9 [7] = molecular target: HOXC9 (Homo sapiens, UniProt P31274 178-260)
HOXD13 [8] = molecular target: HOXD13 (Homo sapiens, UniProt P35453 263-343, T313R)
HOXC9 [9] = molecular target: HOXC9 (Homo sapiens, UniProt P31274 178-260, R193K)
HOXD13 [10] = molecular target: HOXD13 (Homo sapiens, UniProt P35453 263-343)
HOXC10 [11] = molecular target: HOXC10 (Homo sapiens, UniProt Q9NYD6 254-340, K271E)
HOXD13 [12] = molecular target: HOXD13 (Homo sapiens, UniProt P35453 263-343, T313A)
HOXB9 [13] = molecular target: HOXB9 (Homo sapiens, UniProt P17482 171-250, R186Q)
HOXC9 [14] = molecular target: HOXC9 (Homo sapiens, UniProt P31274 178-260, R222W)
HOXA7 [15] = molecular target: HOXA7 (Homo sapiens, UniProt P31268 116-202, W177C)
HOXB6 [16] = molecular target: HOXB6 (Homo sapiens, UniProt P17509 132-218)
Sequence of HOXB6 (Homo sapiens, UniProt P17509 132-218) (P17509 132-218): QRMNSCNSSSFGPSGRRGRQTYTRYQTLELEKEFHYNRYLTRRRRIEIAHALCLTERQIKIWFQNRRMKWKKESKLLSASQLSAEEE

Sequence of HOXD13 (Homo sapiens, UniProt P35453 263-343, T313A) (P35453 263-343 T313A): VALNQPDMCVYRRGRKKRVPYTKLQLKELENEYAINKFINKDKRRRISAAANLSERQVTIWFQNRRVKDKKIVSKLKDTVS
Sequence of HOXB9 (Homo sapiens, UniProt P17482 171-250, R186Q) (P17482 171-250 R186Q): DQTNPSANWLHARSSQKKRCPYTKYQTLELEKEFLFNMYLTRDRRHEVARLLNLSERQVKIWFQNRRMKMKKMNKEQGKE
Sequence of HOXC9 (Homo sapiens, UniProt P31274 178-260, R193K) (P31274 178-260 R193K): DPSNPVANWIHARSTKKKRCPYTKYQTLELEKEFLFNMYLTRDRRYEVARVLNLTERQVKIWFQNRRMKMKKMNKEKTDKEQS
Sequence of HOXD13 (Homo sapiens, UniProt P35453 263-343, T313R) (P35453 263-343 T313R): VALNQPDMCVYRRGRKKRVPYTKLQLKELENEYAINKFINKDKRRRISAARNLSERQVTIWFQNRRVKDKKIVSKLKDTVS
Sequence of HOXC9 (Homo sapiens, UniProt P31274 178-260) (P31274 178-260): as the sequence (P31274 178-260 R193K) above, with K16R counted along it
Sequence of HOXB6 (Homo sapiens, UniProt P17509 132-218, K202E) (P17509 132-218 K202E): as the sequence (P17509 132-218) above, with K71E counted along it
Sequence of HOXC10 (Homo sapiens, UniProt Q9NYD6 254-340, K271E) (Q9NYD6 254-340 K271E): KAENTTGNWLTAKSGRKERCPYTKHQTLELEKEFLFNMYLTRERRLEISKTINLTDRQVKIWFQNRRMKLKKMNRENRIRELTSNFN
Sequence of HOXC9 (Homo sapiens, UniProt P31274 178-260, K195R) (P31274 178-260 K195R): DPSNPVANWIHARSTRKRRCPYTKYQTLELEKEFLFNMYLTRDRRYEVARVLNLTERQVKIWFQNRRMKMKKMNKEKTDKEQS
Sequence of HOXA7 (Homo sapiens, UniProt P31268 116-202) (P31268 116-202): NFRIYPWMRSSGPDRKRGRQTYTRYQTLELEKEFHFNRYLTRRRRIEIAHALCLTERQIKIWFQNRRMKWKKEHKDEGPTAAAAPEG
Sequence of HOXB9 (Homo sapiens, UniProt P17482 171-250, T197M) (P17482 171-250 T197M): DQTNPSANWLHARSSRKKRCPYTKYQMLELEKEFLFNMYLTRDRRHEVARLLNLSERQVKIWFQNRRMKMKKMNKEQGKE
Sequence of HOXC10 (Homo sapiens, UniProt Q9NYD6 254-340) (Q9NYD6 254-340): as the sequence (Q9NYD6 254-340 K271E) above, with E18K counted along it
Sequence of HOXB9 (Homo sapiens, UniProt P17482 171-250) (P17482 171-250): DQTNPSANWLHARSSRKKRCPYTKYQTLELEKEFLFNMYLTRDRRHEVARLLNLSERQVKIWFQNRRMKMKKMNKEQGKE
Sequence of HOXD13 (Homo sapiens, UniProt P35453 263-343) (P35453 263-343): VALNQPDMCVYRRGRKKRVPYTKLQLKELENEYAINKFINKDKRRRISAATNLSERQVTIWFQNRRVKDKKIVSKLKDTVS
Sequence of HOXA7 (Homo sapiens, UniProt P31268 116-202, W177C) (P31268 116-202 W177C): as the sequence (P31268 116-202) above, with W62C counted along it
Sequence of HOXC9 (Homo sapiens, UniProt P31274 178-260, R222W) (P31274 178-260 R222W): as the sequence (P31274 178-260 R193K) above, with K16R, R45W counted along it

| Sequence | binding signal (HOXB9 [1]) | binding signal (HOXC9 [2]) | binding signal (VENTX) | binding signal (HOXA7 [3]) | binding signal (HOXC10 [4]) | binding signal (HOXB6 [5]) | binding signal (HOXB9 [6]) | binding signal (HOXC9 [7]) | binding signal (HOXD13 [8]) | binding signal (HOXC9 [9]) | binding signal (HOXD13 [10]) | binding signal (HOXC10 [11]) | binding signal (HOXD13 [12]) | binding signal (HOXB9 [13]) | binding signal (HOXC9 [14]) | binding signal (HOXA7 [15]) | binding signal (HOXB6 [16]) |
| --- | --- | --- | --- | --- | --- | --- | --- | --- | --- | --- | --- | --- | --- | --- | --- | --- | --- |
| CCCATTAA | 10.1 upbm affinity estimate (log intensity, higher = more binding, comparable within an allelic series) | 12.9 upbm affinity estimate (log intensity, higher = more binding, comparable within an allelic series) | 13.1 upbm affinity estimate (log intensity, higher = more binding, comparable within an allelic series) | 11.8 upbm affinity estimate (log intensity, higher = more binding, comparable within an allelic series) | 12.2 upbm affinity estimate (log intensity, higher = more binding, comparable within an allelic series) | 9.99 upbm affinity estimate (log intensity, higher = more binding, comparable within an allelic series) | 12.2 upbm affinity estimate (log intensity, higher = more binding, comparable within an allelic series) | 12.9 upbm affinity estimate (log intensity, higher = more binding, comparable within an allelic series) | 10.6 upbm affinity estimate (log intensity, higher = more binding, comparable within an allelic series) | 12.9 upbm affinity estimate (log intensity, higher = more binding, comparable within an allelic series) | 11.8 upbm affinity estimate (log intensity, higher = more binding, comparable within an allelic series) | 12.2 upbm affinity estimate (log intensity, higher = more binding, comparable within an allelic series) | 11.5 upbm affinity estimate (log intensity, higher = more binding, comparable within an allelic series) | 12 upbm affinity estimate (log intensity, higher = more binding, comparable within an allelic series) | 10.9 upbm affinity estimate (log intensity, higher = more binding, comparable within an allelic series) | 8.83 upbm affinity estimate (log intensity, higher = more binding, comparable within an allelic series) | 12.3 upbm affinity estimate (log intensity, higher = more binding, comparable within an allelic series) |
| GGCCCCCC | 8.33 upbm affinity estimate (log intensity, higher = more binding, comparable within an allelic series) |  |  |  |  |  | 8.39 upbm affinity estimate (log intensity, higher = more binding, comparable within an allelic series) |  |  |  |  |  |  | 8.36 upbm affinity estimate (log intensity, higher = more binding, comparable within an allelic series) |  |  |  |
| CTAATGAG |  |  | 12.6 upbm affinity estimate (log intensity, higher = more binding, comparable within an allelic series) |  |  |  |  |  |  |  |  |  |  |  |  |  |  |
| GCCGCTCC |  |  |  |  |  |  |  |  | 9.38 upbm affinity estimate (log intensity, higher = more binding, comparable within an allelic series) |  | 9.56 upbm affinity estimate (log intensity, higher = more binding, comparable within an allelic series) |  | 9.61 upbm affinity estimate (log intensity, higher = more binding, comparable within an allelic series) |  |  |  |  |
| ATCATTAA | 10.3 upbm affinity estimate (log intensity, higher = more binding, comparable within an allelic series) | 12.8 upbm affinity estimate (log intensity, higher = more binding, comparable within an allelic series) |  | 11.7 upbm affinity estimate (log intensity, higher = more binding, comparable within an allelic series) | 12.4 upbm affinity estimate (log intensity, higher = more binding, comparable within an allelic series) | 10.2 upbm affinity estimate (log intensity, higher = more binding, comparable within an allelic series) | 12.1 upbm affinity estimate (log intensity, higher = more binding, comparable within an allelic series) | 12.8 upbm affinity estimate (log intensity, higher = more binding, comparable within an allelic series) | 10.7 upbm affinity estimate (log intensity, higher = more binding, comparable within an allelic series) | 12.8 upbm affinity estimate (log intensity, higher = more binding, comparable within an allelic series) | 11.8 upbm affinity estimate (log intensity, higher = more binding, comparable within an allelic series) | 12.3 upbm affinity estimate (log intensity, higher = more binding, comparable within an allelic series) | 11.7 upbm affinity estimate (log intensity, higher = more binding, comparable within an allelic series) | 11.8 upbm affinity estimate (log intensity, higher = more binding, comparable within an allelic series) | 11.1 upbm affinity estimate (log intensity, higher = more binding, comparable within an allelic series) | 8.9 upbm affinity estimate (log intensity, higher = more binding, comparable within an allelic series) | 12 upbm affinity estimate (log intensity, higher = more binding, comparable within an allelic series) |
| CCCCCTCG | 8.45 upbm affinity estimate (log intensity, higher = more binding, comparable within an allelic series) |  |  |  |  |  | 8.63 upbm affinity estimate (log intensity, higher = more binding, comparable within an allelic series) |  |  |  |  |  |  | 8.59 upbm affinity estimate (log intensity, higher = more binding, comparable within an allelic series) |  |  |  |
| CGTGCCTC | 8.3 upbm affinity estimate (log intensity, higher = more binding, comparable within an allelic series) |  |  |  | 10 upbm affinity estimate (log intensity, higher = more binding, comparable within an allelic series) | 8.93 upbm affinity estimate (log intensity, higher = more binding, comparable within an allelic series) | 8.2 upbm affinity estimate (log intensity, higher = more binding, comparable within an allelic series) |  |  |  |  | 9.99 upbm affinity estimate (log intensity, higher = more binding, comparable within an allelic series) |  | 8.24 upbm affinity estimate (log intensity, higher = more binding, comparable within an allelic series) |  |  | 8.84 upbm affinity estimate (log intensity, higher = more binding, comparable within an allelic series) |
| TCATTAAA | 10.2 upbm affinity estimate (log intensity, higher = more binding, comparable within an allelic series) | 13 upbm affinity estimate (log intensity, higher = more binding, comparable within an allelic series) |  | 11.6 upbm affinity estimate (log intensity, higher = more binding, comparable within an allelic series) | 12.6 upbm affinity estimate (log intensity, higher = more binding, comparable within an allelic series) | 10.1 upbm affinity estimate (log intensity, higher = more binding, comparable within an allelic series) | 12.2 upbm affinity estimate (log intensity, higher = more binding, comparable within an allelic series) | 12.9 upbm affinity estimate (log intensity, higher = more binding, comparable within an allelic series) | 10.8 upbm affinity estimate (log intensity, higher = more binding, comparable within an allelic series) | 12.9 upbm affinity estimate (log intensity, higher = more binding, comparable within an allelic series) | 11.9 upbm affinity estimate (log intensity, higher = more binding, comparable within an allelic series) | 12.4 upbm affinity estimate (log intensity, higher = more binding, comparable within an allelic series) | 11.7 upbm affinity estimate (log intensity, higher = more binding, comparable within an allelic series) | 12 upbm affinity estimate (log intensity, higher = more binding, comparable within an allelic series) | 11.2 upbm affinity estimate (log intensity, higher = more binding, comparable within an allelic series) | 9 upbm affinity estimate (log intensity, higher = more binding, comparable within an allelic series) | 11.9 upbm affinity estimate (log intensity, higher = more binding, comparable within an allelic series) |
| GTCATTAA | 10.4 upbm affinity estimate (log intensity, higher = more binding, comparable within an allelic series) | 13.1 upbm affinity estimate (log intensity, higher = more binding, comparable within an allelic series) | 12.6 upbm affinity estimate (log intensity, higher = more binding, comparable within an allelic series) | 12.2 upbm affinity estimate (log intensity, higher = more binding, comparable within an allelic series) | 12.6 upbm affinity estimate (log intensity, higher = more binding, comparable within an allelic series) | 10.3 upbm affinity estimate (log intensity, higher = more binding, comparable within an allelic series) | 12.5 upbm affinity estimate (log intensity, higher = more binding, comparable within an allelic series) | 13.2 upbm affinity estimate (log intensity, higher = more binding, comparable within an allelic series) |  | 13.1 upbm affinity estimate (log intensity, higher = more binding, comparable within an allelic series) |  | 12.8 upbm affinity estimate (log intensity, higher = more binding, comparable within an allelic series) | 11.6 upbm affinity estimate (log intensity, higher = more binding, comparable within an allelic series) | 12.2 upbm affinity estimate (log intensity, higher = more binding, comparable within an allelic series) | 11 upbm affinity estimate (log intensity, higher = more binding, comparable within an allelic series) | 8.94 upbm affinity estimate (log intensity, higher = more binding, comparable within an allelic series) | 12.4 upbm affinity estimate (log intensity, higher = more binding, comparable within an allelic series) |
